The whole screen tested about 310,000 compounds, of which about 1,400 (0.45%) were called active.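 Rule for the calls: active = B-score, a plate-corrected calcium signal, over three deviations above library mean, with baseline fluorescence within five deviations of library mean; inactive = the rest.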 Only a selection was taken, and actives are over-represented in it overall.
biological target: Regulator of G-protein signaling 4 (Homo sapiens) (UniProt P49798); assay: blockers of RGS4 function in M3R calcium signaling – cell-based, HEK293 M3R inducible RGS4, calcium flux, primary screen (AID 463165); conditions: Fluo-4 calcium flux, at 10 µM, triggered by carbachol at its EC20; hits give high values;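 note: RGS4 expression induced by doxycycline in cells with stable M3 receptor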;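 for B-score: B-score is computed from the integrated fluorescence ratio over baseline after carbachol; higher B-score means a larger calcium signal and so more RGS4 inhibition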
Sequence (P49798 whole entry, looked up): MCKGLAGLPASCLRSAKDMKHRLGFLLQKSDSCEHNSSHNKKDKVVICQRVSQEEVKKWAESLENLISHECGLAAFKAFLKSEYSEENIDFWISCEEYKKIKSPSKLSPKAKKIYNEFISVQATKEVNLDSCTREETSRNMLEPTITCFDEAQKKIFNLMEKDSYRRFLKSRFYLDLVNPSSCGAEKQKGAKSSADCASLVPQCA

| Structure (SMILES) | B-score |
| --- | --- |
| Cc1nc(-c2ccccc2)sc1C(=O)/C=C/N(C)C | inactive |
| C1=C(N2CCOCC2)/C(=C/c2nc3ccccc3[nH]2)CC1 | 5.95 (active) |
| O=C(CN1CCN(S(=O)(=O)c2ccc3ccccc3c2)CC1)NC(=O)NC1CCCCC1 | inactive |
| COc1ccc(-c2csc(NC(=O)COC(=O)c3ccc(Br)o3)n2)cc1 | inactive |
| O=C(OCc1cc(Cl)ccc1OC(F)F)c1cccnc1 | inactive |
| Cc1nnc(SCC(=O)N2CCOCC2)[nH]c1=O | inactive |
| CCOC(=O)C1=NN(c2ccc(Cl)cc2)/C(=C/C2=NCCc3cc(OC)c(OC)cc32)S1 | 4.81 (active) |
| COc1cc(/C=C2/C(=O)ON=C2C)ccc1OCc1ccccc1F | inactive |
| Cc1csc(NC(=O)C2=COCCO2)n1 | inactive |
| O=S(=O)(Nc1ccc2[nH]ncc2c1)c1ccccc1Cl | inactive |
| CC(C)(C)Oc1ccccc1Nc1nc(NCCO)nc(N2CCCC2)n1 | inactive |
| O=C1NC(c2cccc(Cl)c2)Nc2ccccc21 (stereo not given) | inactive |
| CCCCOC(=O)CNc1nnc(SCC(=O)OCC)[nH]c1=O | 26.4 (active) |
| Cc1ccc(S(=O)(=O)N(CC(=O)NN=C2CCN(C)CC2)c2ccc(F)cc2)cc1 | inactive |
| Cc1ccc2c(c1)N(CC(=O)NCCc1ccc(Cl)cc1)C(=O)c1cccnc1O2 | inactive |
| O=C1/C(=C\c2cccnc2)CN(Cc2ccccc2)C/C1=C\c1cccnc1 | 20.8 (active) |
| COCCNC(=O)CSc1nc2c(n1-c1ccccc1)CCCC2 | inactive |
| O=C1CCNCCN1[C@H](CO)Cc1ccccc1 | inactive |
| COc1cc(NC(=O)CSC(=S)N2CCCC2)c(OC)cc1Cl | inactive |
| COc1ccc(S(=O)(=O)NCCc2cc3ccc(C)c(C)c3[nH]c2=O)cc1 | inactive |
| CCOC(=O)CSc1nc(C)c(Oc2ccc(Cl)cc2Cl)c(=O)[nH]1 | inactive |
| Cc1ccc(N/C=C/C(=O)c2ccccc2)cc1C | inactive |
| O=C(C1CCC(=O)N(C2CC2)C1)N1CCN(c2ccc(Cl)cc2)CC1 (stereo not given) | inactive |
| Cc1ccccc1Nc1nc(-c2cccnc2)cs1 | inactive |

| Structure (SMILES) | B-score |
| --- | --- |
| COc1ccc(-c2nc3c(s2)CCc2onc(-c4ccc(Br)cc4)c2-3)cc1 | inactive |
| Nc1cccc(-c2cc(-c3ccccc3)nc(-c3cccc(N)c3)n2)c1 | 5.75 (active) |
| CCCCOc1ccc(C(=O)N/C(=C/C=C/c2ccccc2)C(=O)N2CCOCC2)cc1 | inactive |
| COc1cccc(NC(C)=[N+](C)CCNS(=O)(=O)c2ccc(Cl)cc2)c1 | inactive |
| C=CCOc1cccc(C2NC(=O)c3ccccc3O2)c1 (stereo not given) | inactive |
| C#CCOc1ccc(/C=C2/C(=O)ON=C2C)cc1OCC | 6.2 (active) |
| CCOc1ccc(OCC)c(NC(=O)CCS(=O)(=O)c2ccc(C)cc2)c1 | inactive |
| CCOC(=O)C1=C(CN2CCc3ccccc32)NC(=O)NC1c1ccc(Cl)cc1 (stereo not given) | inactive |
| CCCCCCCNC(=O)C1(CC2CC(c3cccc(Br)c3)=NO2)CCN(C(=O)c2cc(OCC)c(OCC)c(OCC)c2)CC1 (stereo not given) | inactive |
| Cc1cc(C)nc(SCC(=O)c2ccc(Cl)cc2)n1 | inactive |
| CCCCNC(=O)N(O)C1N(/N=C/c2ccc(N(C)C)cc2)C(=S)SC1(C)C (stereo not given) | inactive |
| COCCc1nn2c(=O)cc(COC(=O)c3cc(OC)c(OC)c(OC)c3)nc2s1 | inactive |
| Cc1cccc(N2C(=O)c3ccc(C(=O)Nc4cccc(C(=O)O)c4)cc3C2=O)c1 | inactive |
| CCOc1ccc(/C=N/NC(=O)CSc2ccccn2)cc1O | 4.74 (active) |
| COc1ccc(CC(=O)NC2CCSc3ccccc32)cc1OC (stereo not given) | inactive |
| O=C(O)c1cccc(S(=O)(=O)Nc2ccc(O)cc2Sc2nc3ccccc3s2)c1 | inactive |
| Cc1nc(-c2ccccc2)sc1C(=O)/C=C/c1ccccc1 | 11.9 (active) |
| Cc1ccc(-n2c(SCC(=O)N3CCC(C(=O)O)CC3)nc3ccccc3c2=O)cc1C | inactive |
| CCCCN1C(=O)CC(N2CCOCC2)C1=O (stereo not given) | inactive |
| CCCc1nn(C)c2c(=O)[nH]c(-c3cc(S(N)(=O)=O)ccc3OCC)nc12 | inactive |
| CC(CC(=O)C1C(C)C=CCC1(C)C)NNC(N)=O (stereo not given) | inactive |
| Cc1cc(-c2n[nH]c(=S)n2/N=C/C(Br)=C/c2ccccc2)n[nH]1 | 7.31 (active) |
| CS(=O)(=O)c1ccc(C(=O)OCC(=O)NNC(=O)COc2ccc(Cl)cc2)cc1 | inactive |
| Cc1nn(Cc2ccccc2)c2c1C(c1ccccc1)C(C#N)=C(N)O2 (stereo not given) | inactive |

| Structure (SMILES) | B-score |
| --- | --- |
| CCc1nn(CCCC(=O)NCc2ccc(C)cc2)c(=O)c2cc3occc3n12 | inactive |
| O=c1c(-c2cccc(Cl)c2)c[nH]n1-c1ccccc1 | inactive |
| Nc1nc(Nc2ccccc2F)nc(NC2CCCCC2)c1[N+](=O)[O-] | inactive |
| Nc1nc(-c2ccccc2)cc(-c2ccccc2)n1 | inactive |
| Cc1cccc(-c2nnc(SCC(=O)O)n2Cc2ccccc2)c1 | inactive |
| C=C(C)C(=O)O[C@H]1C/C(C)=C\C(=O)/C=C(\C)[C@H](O)[C@@H]2OC(=O)C(=C)[C@@H]21 | 5.6 (active) |
| COc1cc(/C=N/NC(=O)c2cccnc2)ccc1OC(=O)c1cccc(Br)c1 | inactive |
| O=C(c1cccnc1)N(c1cc2sc(=O)oc2c2ccccc12)S(=O)(=O)c1ccccc1 | inactive |
| CCOCCCNC(=O)c1cc2c(=O)n3ccccc3nc2s1 | inactive |
| Brc1ccc(-c2csc(N/N=C/c3ccc4c(c3)OCO4)n2)cc1 | inactive |
| Cc1ccc(-c2csc(NC(=O)C3=COCCO3)n2)cc1C | 9.56 (active) |
| COc1ccc(CNS(=O)(=O)c2ccc(-c3cnc(C4CC4)o3)cc2)cc1 | inactive |
| COc1ccc(C(C[N+](=O)[O-])n2nc(C)cc2C)cc1 (stereo not given) | 5.35 (active) |
| CCOc1ccc(CNC(=O)CCC(=O)N2CCSc3ccccc32)cc1 | inactive |
| O=C(CNC(=O)[C@@H]1Cc2ccccc2CN1)NC1CCCCC1 | inactive |
| CC(C)(CNC(=O)c1cc(=O)[nH]c2ccccc12)N1CCOCC1 | inactive |
| CC(CO)N1CCS(=O)(=O)CC1 (stereo not given) | inactive |
| S=c1[nH]nc(-c2cc(-c3ccccc3)n[nH]2)n1/N=C/c1c2ccccc2cc2ccccc12 | inactive |
| Cc1c(NC(=O)c2cc(-c3ccc(Br)cc3)on2)c(=O)n(-c2ccccc2)n1C | inactive |
| Cc1nc(-c2ccc(Cl)cc2)sc1C(=O)CBr | inactive |
| Cc1ccsc1/C=N/n1c(=S)[nH]nc(C)c1=O | 5.78 (active) |
| N#C/C(=C\C1=C(N2CCOCC2)C(=C\c2ccccc2)/CC1)C(=O)Nc1ccccc1F | inactive |
